# Reference: PubChem BioAssay AID1159580 (chemical genetic matrix, 2015)
# Where “and” joins values, the source holds several entries; their conditions need not be identical. Identical values can stand only once. Hit rate of the full screen: of about 5,500 compounds, about 2,000 (36%) were called active. Roughly 18% stayed inconclusive and do not appear here. The list shows a part of the results. Unmarked numbers belong to inactive results. No stated cut-off is given here; in the data, active means normalized growth mostly below about 0.91 (no sharp cut-off); inconclusive means no clear call, values can overlap the other calls; inactive means mostly above about 0.92.
# Experiment: chemical genetic growth profiling, strain panel (AID 1159580);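 further: tested at 20 µM; growth read once vehicle control cultures reached saturation at 30 °C; 1 = growth at the plate median or of vehicle wells; lower values mean less growth of the strain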
# Conditions: growth OD
# [1] = S. cerevisiae deletion strains, locus YAL013W, strain DEP1, hits give low values
# [2] = S. cerevisiae deletion strains, locus YBR229C, strain ROT2, hits give low values
# [3] = S. cerevisiae deletion strains, locus YDL101C, strain DUN1, hits give low values
# [4] = S. cerevisiae deletion strains, locus YDL134C, strain PPH21, hits give low values
# [5] = S. cerevisiae deletion strains, locus YDR150W, strain NUM1, hits give low values
# [6] = S. cerevisiae deletion strains, locus YEL061C, strain CIN8, hits give low values
# [7] = S. cerevisiae deletion strains, locus YGR078C, strain PAC10, hits give low values
# [8] = S. cerevisiae deletion strains, locus YGR229C, strain SMI1, hits give low values
# [9] = S. cerevisiae deletion strains, locus YHR030C, strain SLT2, hits give low values
# [10] = S. cerevisiae deletion strains, locus YJR043C, strain POL32, hits give low values
# [11] = S. cerevisiae deletion strains, locus YJR075W, strain HOC1, hits give low values
# [12] = S. cerevisiae deletion strains, locus YLR039C, strain RIC1, hits give low values
# [13] = S. cerevisiae deletion strains, locus YLR262C, strain YPT6, hits give low values
# [14] = S. cerevisiae deletion strains, locus YMR263W, strain SAP30, hits give low values
# [15] = S. cerevisiae deletion strains, locus YMR307W, strain GAS1, hits give low values
# [16] = S. cerevisiae deletion strains, locus YNL128W, strain TEP1, hits give low values
# [17] = S. cerevisiae deletion strains, locus YNL153C, strain GIM3, hits give low values
# [18] = S. cerevisiae deletion strains, locus YNL322C, strain KRE1, hits give low values
# [19] = S. cerevisiae deletion strains, locus YOL006C, strain TOP1, hits give low values
# [20] = S. cerevisiae deletion strains, locus YPL055C, strain LGE1, hits give low values
# [21] = S. cerevisiae deletion strains, locus YPL241C, strain CIN2, hits give low values
# [22] = S. cerevisiae deletion strains, locus YAL040C, strain CLN3, hits give low values
# [23] = S. cerevisiae deletion strains, locus YCL061C, strain MRC1 (second series), hits give low values
# [24] = S. cerevisiae deletion strains, locus YDR363W, strain ESC2, hits give low values
# [25] = S. cerevisiae deletion strains, locus YER002W, strain NOP16, hits give low values
# [26] = S. cerevisiae deletion strains, locus YNL175C, strain NOP13, hits give low values
# [27] = S. cerevisiae deletion strains, locus YNL197C, strain WHI3, hits give low values
# [28] = S. cerevisiae deletion strains, locus YNL224C, strain SQS1, hits give low values
# [29] = S. cerevisiae deletion strains, locus YOR083W, strain WHI5 (second series), hits give low values
smiles,measurement,setting,value
Cc1ccc(O)c(C(CCN(C(C)C)C(C)C)c2ccccc2)c1 (stereo not given),normalized growth,[1],1.01
same,normalized growth,"S. cerevisiae deletion strains, locus YBR021W, strain FUR4, hits give low values",1
same,normalized growth,[2],1.01
same,normalized growth,"S. cerevisiae deletion strains, locus YCL029C, strain bik1, hits give low values",0.998
same,normalized growth,"S. cerevisiae deletion strains, locus YDL035C, strain GPR1, hits give low values",1.01
same,normalized growth,"S. cerevisiae deletion strains, locus YDL074C, strain BRE1, hits give low values",1.03
same,normalized growth,[3],1.01
same,normalized growth,[4],1.02
same,normalized growth,"S. cerevisiae deletion strains, locus YDL185W, strain tfp1, hits give low values",0.989
same,normalized growth,"S. cerevisiae deletion strains, locus YDL192W, strain arf1, hits give low values",1
same,normalized growth,"S. cerevisiae deletion strains, locus YDR101C, strain arx1, hits give low values",0.988
same,normalized growth,[5],1.01
same,normalized growth,"S. cerevisiae deletion strains, locus YDR162C, strain NBP2, hits give low values",1
same,normalized growth,"S. cerevisiae deletion strains, locus YDR318W, strain mcm21, hits give low values",0.991
same,normalized growth,"S. cerevisiae deletion strains, locus YDR388W, hits give low values",0.983
same,normalized growth,"S. cerevisiae deletion strains, locus YDR502C, strain sam2, hits give low values",0.996
same,normalized growth,[6],1.01
same,normalized growth,"S. cerevisiae deletion strains, locus YER110C, hits give low values",0.995
same,normalized growth,"S. cerevisiae deletion strains, locus YER155C, strain BEM2, hits give low values",1.01
same,normalized growth,"S. cerevisiae deletion strains, locus YER167W, strain BCK2, hits give low values",0.994
same,normalized growth,"S. cerevisiae deletion strains, locus YGL078C, strain dbp3, hits give low values",0.996
same,normalized growth,"S. cerevisiae deletion strains, locus YGL086W, strain mad1, hits give low values",0.995
same,normalized growth,"S. cerevisiae deletion strains, locus YGL248W, strain PDE1, hits give low values",1
same,normalized growth,[7],1.01
same,normalized growth,"S. cerevisiae deletion strains, locus YGR135W, strain pre9, hits give low values",0.985
same,normalized growth,[8],0.995
same,normalized growth,"S. cerevisiae deletion strains, locus YGR252W, strain gcn5, hits give low values",1
same,normalized growth,[9],1.01 and 1.03
same,normalized growth,"S. cerevisiae deletion strains, locus YHR079C, strain IRE1 (second series), hits give low values",0.988
same,normalized growth,"S. cerevisiae deletion strains, locus YHR079C, strain IRE1, hits give low values",0.981
same,normalized growth,"S. cerevisiae deletion strains, locus YHR094C, strain hxt1, hits give low values",0.987
same,normalized growth,"S. cerevisiae deletion strains, locus YHR129C, strain ARP1, hits give low values",1.02
same,normalized growth,"S. cerevisiae deletion strains, locus YHR200W, strain rpn10, hits give low values",0.982
same,normalized growth,"S. cerevisiae deletion strains, locus YIL066C, strain RNR3, hits give low values",1.02
same,normalized growth,"S. cerevisiae deletion strains, locus YIL073C, strain SPO22, hits give low values",0.967
same,normalized growth,"S. cerevisiae deletion strains, locus YIL125W, strain kgd1, hits give low values",0.985
same,normalized growth,"S. cerevisiae deletion strains, locus YIR030C, strain dcg1, hits give low values",0.993
same,normalized growth,"S. cerevisiae deletion strains, locus YJL095W, strain BCK1, hits give low values",1.01
same,normalized growth,"S. cerevisiae deletion strains, locus YJL134W, strain LCB3, hits give low values",1
same,normalized growth,"S. cerevisiae deletion strains, locus YJL168C, strain set2, hits give low values",0.99
same,normalized growth,"S. cerevisiae deletion strains, locus YJL187C, strain SWE1 (second series), hits give low values",1.01
same,normalized growth,[10],1
same,normalized growth,"S. cerevisiae deletion strains, locus YJR066W, strain TOR1, hits give low values",0.958
same,normalized growth,[11],1
same,normalized growth,"S. cerevisiae deletion strains, locus YKL009W, strain mrt4, hits give low values",1
same,normalized growth,"S. cerevisiae deletion strains, locus YKL068W, hits give low values",0.986
same,normalized growth,"S. cerevisiae deletion strains, locus YKL085W, strain MDH1 (second series), hits give low values",0.99
same,normalized growth,"S. cerevisiae deletion strains, locus YKL085W, strain MDH1, hits give low values",0.99
same,normalized growth,"S. cerevisiae deletion strains, locus YKL190W, strain CNB1, hits give low values",1.01
same,normalized growth,"S. cerevisiae deletion strains, locus YKR001C, strain vps1, hits give low values",0.999
same,normalized growth,[12],1.06
same,normalized growth,"S. cerevisiae deletion strains, locus YLR058C, strain SHM2, hits give low values",1.01
same,normalized growth,"S. cerevisiae deletion strains, locus YLR102C, strain apc9, hits give low values",0.992
same,normalized growth,"S. cerevisiae deletion strains, locus YLR113W, strain HOG1, hits give low values",1.03
same,normalized growth,[13],1.05
same,normalized growth,"S. cerevisiae deletion strains, locus YLR268W, strain sec22, hits give low values",0.984
same,normalized growth,"S. cerevisiae deletion strains, locus YLR330W, strain CHS5, hits give low values",1.01
same,normalized growth,"S. cerevisiae deletion strains, locus YLR342W, strain FKS1 (second series), hits give low values",1.01
same,normalized growth,"S. cerevisiae deletion strains, locus YLR371W, strain rom2, hits give low values",0.972
same,normalized growth,"S. cerevisiae deletion strains, locus YLR418C, strain cdc73, hits give low values",0.982
same,normalized growth,"S. cerevisiae deletion strains, locus YML016C, strain PPZ1, hits give low values",1.02
same,normalized growth,"S. cerevisiae deletion strains, locus YML032C, strain rad52, hits give low values",0.986
same,normalized growth,"S. cerevisiae deletion strains, locus YML124C, strain tub3, hits give low values",0.991
same,normalized growth,"S. cerevisiae deletion strains, locus YMR078C, strain ctf18, hits give low values",0.978
same,normalized growth,"S. cerevisiae deletion strains, locus YMR223W, strain ubp8, hits give low values",0.996
same,normalized growth,[14],1.01
same,normalized growth,[15],0.993
same,normalized growth,"S. cerevisiae deletion strains, locus YNL067W, strain RPL9B, hits give low values",1.01
same,normalized growth,[16],1
same,normalized growth,[17],1.01
same,normalized growth,"S. cerevisiae deletion strains, locus YNL183C, strain NPR1, hits give low values",0.961
same,normalized growth,"S. cerevisiae deletion strains, locus YNL233W, strain BNI4, hits give low values",1.01
same,normalized growth,"S. cerevisiae deletion strains, locus YNL250W, strain rad50, hits give low values",0.981
same,normalized growth,"S. cerevisiae deletion strains, locus YNL271C, strain bni1, hits give low values",0.997
same,normalized growth,"S. cerevisiae deletion strains, locus YNL298W, strain CLA4, hits give low values",0.974
same,normalized growth,"S. cerevisiae deletion strains, locus YNL307C, strain MCK1, hits give low values",0.996
same,normalized growth,[18],1
same,normalized growth,"S. cerevisiae deletion strains, locus YNR052C, strain pop2, hits give low values",0.988
same,normalized growth,[19],1.05
same,normalized growth,"S. cerevisiae deletion strains, locus YOL012C, strain htz1",0.768
same,normalized growth,"S. cerevisiae deletion strains, locus YOL147C, strain pex11, hits give low values",0.986
same,normalized growth,"S. cerevisiae deletion strains, locus YOR061W, strain CKA2, hits give low values",1.02
same,normalized growth,"S. cerevisiae deletion strains, locus YOR069W, strain VPS5, hits give low values",1.01
same,normalized growth,"S. cerevisiae deletion strains, locus YOR136W, strain idh2, hits give low values",0.983
same,normalized growth,"S. cerevisiae deletion strains, locus YOR144C, strain elg1, hits give low values",0.981
same,normalized growth,"S. cerevisiae deletion strains, locus YOR184W, strain ser1, hits give low values",1
same,normalized growth,"S. cerevisiae deletion strains, locus YOR231W, strain MKK1, hits give low values",1
same,normalized growth,"S. cerevisiae deletion strains, locus YOR316C, strain cot1, hits give low values",0.985
same,normalized growth,[20],1.01
same,normalized growth,[21],1.01
same,normalized growth,"S. cerevisiae deletion strains, locus YPL256C, strain CLN2, hits give low values",0.992
same,normalized growth,"S. cerevisiae deletion strains, locus YPR119W, strain clb2, hits give low values",0.98
same,normalized growth,"S. cerevisiae deletion strains, locus YPR141C, strain kar3, hits give low values",0.985
same,normalized growth,"S. cerevisiae deletion strains, locus YPR163C, strain tif3, hits give low values",0.977
same,normalized growth,"S. cerevisiae deletion strains, locus YPR167C, strain met16, hits give low values",0.988
same,normalized growth,"S. cerevisiae deletion strains, strain wtn01, hits give low values",0.988
same,normalized growth,"S. cerevisiae strains, strain wild type, hits give low values",1
Cn1c(=O)c2c(nc(/C=C/c3cccc(Cl)c3)n2C)n(C)c1=O,normalized growth,[22],0.996
same,normalized growth,[23],0.981
same,normalized growth,[24],1.05
same,normalized growth,[25],1.01
same,normalized growth,[8],0.996
same,normalized growth,[16],0.993
same,normalized growth,[17],0.946
same,normalized growth,[26],0.969
same,normalized growth,[27],0.954
same,normalized growth,[28],0.995
same,normalized growth,[18],1.02
same,normalized growth,[29],0.964
same,normalized growth,[20],1.03
same,normalized growth,[21],0.995
COc1ccc(/C=C2/C(=O)N(c3cccc(Cl)c3)N=C2C)cc1,normalized growth,[1],0.983
same,normalized growth,[2],0.963
same,normalized growth,[3],1
same,normalized growth,[4],0.991
same,normalized growth,[5],1
same,normalized growth,[6],0.964
same,normalized growth,[7],0.962
same,normalized growth,[9],0.53 (active)
same,normalized growth,"S. cerevisiae deletion strains, locus YHR087W, strain rtc3, hits give low values",0.866 (active)
same,normalized growth,"S. cerevisiae deletion strains, locus YJL187C, strain SWE1, hits give low values",0.921 (active)
same,normalized growth,[10],1.03
same,normalized growth,[11],0.934
same,normalized growth,[12],0.62 (active)
same,normalized growth,"S. cerevisiae deletion strains, locus YLR058C, strain SHM2 (second series), hits give low values",0.963
same,normalized growth,"S. cerevisiae deletion strains, locus YLR085C, strain ARP6, hits give low values",0.744 (active)
same,normalized growth,[13],0.699 (active)
same,normalized growth,"S. cerevisiae deletion strains, locus YML094W, strain GIM5, hits give low values",0.865 (active)
same,normalized growth,"S. cerevisiae deletion strains, locus YMR219W, strain ESC1, hits give low values",0.938 (active)
same,normalized growth,[14],0.989
same,normalized growth,[17],0.999
same,normalized growth,"S. cerevisiae deletion strains, locus YNL298W, strain CLA4 (second series), hits give low values",0.839
same,normalized growth,[18],0.973
same,normalized growth,"S. cerevisiae deletion strains, locus YNR030W, strain Alg12, hits give low values",0.88 (active)
same,normalized growth,[19],0.849
same,normalized growth,[20],0.961
same,normalized growth,[21],0.897
same,normalized growth,"S. cerevisiae deletion strains, locus YPR135W, strain CTF4, hits give low values",0.599 (active)
Cn1cc(C(=O)OCC2CCN(CCNS(C)(=O)=O)CC2)c2ccccc21,normalized growth,[22],1
same,normalized growth,[23],1.01
same,normalized growth,[5],1.01
same,normalized growth,[24],1
same,normalized growth,[25],1.01
same,normalized growth,[15],1
same,normalized growth,[16],1.03
same,normalized growth,[17],1.04
same,normalized growth,[26],1.05
same,normalized growth,[27],1.06
same,normalized growth,[28],1.05
same,normalized growth,[29],1.03
